Assay results from PubChem BioAssay (NCATS).
Inconclusive results are not listed. Activity calls are given as the source filed them. Unless noted, calls come from the whole dose curve; as a rule, active = well fitted curve in the direction sought with a large enough effect; inconclusive = small, poorly fitted or top-dose-only effect, or another doubt; inactive = no such curve, though single readings can be large; an effect the other way counts as inactive or inconclusive.

Tests used:
[1] = biological target: Cytochrome P450 1A2 (Homo sapiens) (UniProt P05177); assay: p450-cyp1a2 (AID 410; calls by dose curve; note: potency is the fitted concentration of half-maximal effect); settings: recombinant CYP1A2, luciferin-ME demethylation, luminescence; series mostly up to 57 µM
Summary of the method: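 Inhibition was calculated relative to 57 uM furafylline (full inhibition). The reaction used human CYP1A2 at 20nM with Luciferin-ME at its Km, 100uM, driven by an NADPH-regenerating system for 60 min at room temperature.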

[2] = biological target: Glucocorticoid receptor (Homo sapiens) (UniProt P04150); assay: GR-EFC Redistribution (AID 451; calls by dose curve; note: potency is the fitted concentration of half-maximal effect); settings: CHO-K1 GR-EFC translocation, beta-gal luminescence, 2 h
Summary of the method: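 CHO-K1 cells stably expressing nuclear-localized β-gal enzyme acceptor and GR fused C-terminally to the enzyme donor fragment; ligand-driven nuclear translocation restores β-gal by complementation. Compounds titrated up to 46 uM final, 2 h at 37 °C; luminescence read.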

[3] = biological target: Mitogen-activated protein kinase 10 (Mus musculus) (UniProt Q61831); assay: JNK3 AlphaScreen Assay (AID 530; active = well fitted curve in either direction with a large enough effect, not every such curve was filed as active;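 note: kinase came from lysate of stimulated human HepG2 cells; signal reports phosphorylation of biotinylated GST-cJun 1-79 at Ser73 with 10 µM ATP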); settings: JNK3 lysate, c-Jun phosphorylation; series mostly up to 57.1 µM
Summary of the method: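 JNK3 came from HepG2 lysates pre-activated with IL-1beta and TNF-alpha and phosphorylated biotinylated GST-cJun (1-79) at 10 uM ATP, pH 7.6, room temperature. Compounds were titrated. AlphaScreen signal used anti-phospho-cJun (Ser73) antibody.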

[4] = biological target: 3',5'-cyclic-AMP phosphodiesterase 4B (Homo sapiens) (UniProt Q07343); assay: qHTS Assay for Inhibitors of PDE-IV (AID 607; active = well fitted activation curve with a large enough effect in the main read-out, with a control signal flat, not every such curve was filed as active); settings: HEK293 ACTOne CNG channel cells, membrane potential fluorescence; series mostly up to 22.9 µM
Summary of the method: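 The readout is membrane depolarisation from a cAMP-sensing CNG channel, detected with a potential dye at ex 535/em 590. Cells were HEK293-derived (endogenous PDE-IV) at 1000 cells/well, titrated up to 22.9 uM final.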

[5] = biological target: Cytochrome P450 2D6 (Homo sapiens) (UniProt P10635); assay: qHTS Assay for Inhibitors and Substrates of Cytochrome P450 2D6 (AID 891); settings: recombinant CYP2D6, luciferin-ME EGE luminescence; series mostly up to 57.1 µM;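 note: luciferin methyl ether substrate demethylated by CYP2D6 with NADPH regeneration; nearly all actives have a fitted effect of over 60% in size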
Summary of the method: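 Human CYP2D6 (5 nM) with 30 uM Luciferin-ME EGE (at Km) in 100 mM KPO4, compound preincubated 10 min, then NADPH regeneration system for 60 min at room temperature. Luciferin read by luminescence; normalized to 1.43 uM quinidine.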

[6] = biological target: Cytochrome P450 2C19 (Homo sapiens) (UniProt P33261); assay: qHTS Assay for Inhibitors and Substrates of Cytochrome P450 2C19 (AID 899); settings: recombinant CYP2C19, luciferin-H EGE luminescence; series mostly up to 57.1 µM; note: nearly all actives have a fitted effect of over 60% in size; note: potency is the fitted concentration of half-maximal effect
Summary of the method: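 Human CYP2C19 (5nM) with Luciferin-H EGE at 10uM (its KM) in 50mM KPO4 was preincubated with compound for 10 min at 37C. NADPH regeneration started a 60 min 37C reaction. Luciferin was read by luminescence, normalized to 57uM ketoconazole.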

[7] = biological target: Cytochrome P450 2C9 (Homo sapiens) (UniProt P11712); assay: qHTS Assay for Inhibitors and Substrates of Cytochrome P450 2C9 (AID 883); settings: recombinant CYP2C9, luciferin-H luminescence, 60 min; series mostly up to 57.1 µM; note: nearly all actives have a fitted effect of over 60% in size; note: potency is the fitted concentration of half-maximal effect
Summary of the method: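 Human CYP2C9 (10nM) hydroxylated Luciferin-H (100uM, at its KM) to luciferin in 25mM KPO4. Compound was preincubated 10 min at 37C, then NADPH regeneration started a 60 min reaction at 37C. Luminescence was read after detection reagent, normalized to 57uM sulphaphenazole.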

[8] = biological target: Cytochrome P450 3A4 (Homo sapiens) (UniProt P08684); assay: qHTS Assay for Activators of Cytochrome P450 3A4 (AID 885); settings: recombinant CYP3A4, Luciferin-PPXE luminescence, 60 min; series mostly up to 57.1 µM; note: nearly all actives have a fitted effect of over 65% in size
Summary of the method: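 Steps: enzyme/substrate mix dispensed; compound added, 10 min RT; NADPH regeneration solution added, 60 min RT; luciferin detection buffer stops reaction; 20 min later luminescence measured.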

[9] = biological target: Tyrosyl-DNA phosphodiesterase 1 (Homo sapiens) (UniProt Q9NUW8); assay: Confirmation Assay for Inhibitors of Tyrosyl-DNA Phosphodiesterase (TDP1) (AID 489007); settings: recombinant human TDP1 enzymatic activity, dose-response; note: potency is the fitted concentration of half-maximal effect; nearly all actives have a fitted effect of over 40% in size
Summary of the method: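 Confirmation of primary-screen follow-ups in a qHTS format. Substrate cleavage by Tdp1 (1 nM) of a 3'-phosphotyrosine-FITC, 5'-biotin oligo (15 nM) was monitored as decreased AlphaScreen signal after a 5 min room-temperature reaction.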

Measured: Potency

Cytochrome P450 2C19 (Homo sapiens), sequence (P33261 whole entry, looked up): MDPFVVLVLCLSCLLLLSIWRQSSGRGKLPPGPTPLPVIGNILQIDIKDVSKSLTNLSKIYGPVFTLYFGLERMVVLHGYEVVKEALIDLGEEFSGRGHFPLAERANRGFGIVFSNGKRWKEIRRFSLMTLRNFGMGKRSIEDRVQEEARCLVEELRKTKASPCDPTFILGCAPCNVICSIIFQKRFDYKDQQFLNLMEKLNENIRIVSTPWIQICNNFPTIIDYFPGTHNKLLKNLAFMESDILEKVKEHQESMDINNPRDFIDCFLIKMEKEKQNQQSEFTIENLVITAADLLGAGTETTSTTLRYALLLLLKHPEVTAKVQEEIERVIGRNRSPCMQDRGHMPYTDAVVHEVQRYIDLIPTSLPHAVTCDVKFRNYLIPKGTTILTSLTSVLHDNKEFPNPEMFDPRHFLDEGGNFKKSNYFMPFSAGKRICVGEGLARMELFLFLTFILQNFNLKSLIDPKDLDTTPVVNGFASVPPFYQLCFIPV
Cytochrome P450 1A2 (Homo sapiens), sequence (P05177 whole entry, looked up): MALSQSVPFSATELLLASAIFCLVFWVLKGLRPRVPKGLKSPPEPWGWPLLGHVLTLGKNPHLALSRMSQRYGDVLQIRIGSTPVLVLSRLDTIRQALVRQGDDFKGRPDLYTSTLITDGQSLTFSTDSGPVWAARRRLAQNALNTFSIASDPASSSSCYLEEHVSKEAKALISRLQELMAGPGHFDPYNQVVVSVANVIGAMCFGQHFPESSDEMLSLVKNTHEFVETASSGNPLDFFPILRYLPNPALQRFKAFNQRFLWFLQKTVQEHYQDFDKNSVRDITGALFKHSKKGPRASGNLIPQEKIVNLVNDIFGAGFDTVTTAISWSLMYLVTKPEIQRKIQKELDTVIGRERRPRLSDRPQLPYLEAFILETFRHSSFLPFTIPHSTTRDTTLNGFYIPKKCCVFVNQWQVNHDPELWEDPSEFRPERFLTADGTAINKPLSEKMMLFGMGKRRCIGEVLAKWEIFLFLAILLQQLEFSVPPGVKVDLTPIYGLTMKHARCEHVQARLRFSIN
Cytochrome P450 2C9 (Homo sapiens), sequence (P11712 whole entry, looked up): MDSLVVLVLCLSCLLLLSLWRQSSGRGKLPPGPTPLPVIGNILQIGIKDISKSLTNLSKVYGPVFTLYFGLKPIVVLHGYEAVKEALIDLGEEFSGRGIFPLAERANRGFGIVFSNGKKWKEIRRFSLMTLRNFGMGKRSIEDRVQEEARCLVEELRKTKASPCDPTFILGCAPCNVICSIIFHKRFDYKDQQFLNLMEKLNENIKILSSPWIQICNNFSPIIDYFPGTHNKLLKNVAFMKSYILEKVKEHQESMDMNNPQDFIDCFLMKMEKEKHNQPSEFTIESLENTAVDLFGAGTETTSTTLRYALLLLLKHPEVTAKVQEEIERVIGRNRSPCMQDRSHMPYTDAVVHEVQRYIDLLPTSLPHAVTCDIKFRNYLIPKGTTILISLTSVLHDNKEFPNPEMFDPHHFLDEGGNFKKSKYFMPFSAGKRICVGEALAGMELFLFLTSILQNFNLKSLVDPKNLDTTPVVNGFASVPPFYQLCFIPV
Cytochrome P450 2D6 (Homo sapiens), sequence (P10635 whole entry, looked up): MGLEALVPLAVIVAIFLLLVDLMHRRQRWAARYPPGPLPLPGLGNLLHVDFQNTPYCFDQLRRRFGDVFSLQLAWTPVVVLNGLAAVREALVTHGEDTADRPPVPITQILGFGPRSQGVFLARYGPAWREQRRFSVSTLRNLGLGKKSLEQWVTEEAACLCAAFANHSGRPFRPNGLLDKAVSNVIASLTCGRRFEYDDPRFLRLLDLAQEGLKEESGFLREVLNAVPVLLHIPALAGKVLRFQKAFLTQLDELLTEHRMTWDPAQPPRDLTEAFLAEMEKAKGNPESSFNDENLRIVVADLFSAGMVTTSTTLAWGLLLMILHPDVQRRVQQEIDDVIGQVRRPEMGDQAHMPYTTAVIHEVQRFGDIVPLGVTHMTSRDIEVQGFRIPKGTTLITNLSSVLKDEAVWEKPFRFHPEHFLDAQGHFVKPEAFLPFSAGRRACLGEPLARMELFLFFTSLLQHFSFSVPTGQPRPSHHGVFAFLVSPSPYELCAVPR
Glucocorticoid receptor (Homo sapiens), sequence (P04150 whole entry, looked up, the tested form may be a part): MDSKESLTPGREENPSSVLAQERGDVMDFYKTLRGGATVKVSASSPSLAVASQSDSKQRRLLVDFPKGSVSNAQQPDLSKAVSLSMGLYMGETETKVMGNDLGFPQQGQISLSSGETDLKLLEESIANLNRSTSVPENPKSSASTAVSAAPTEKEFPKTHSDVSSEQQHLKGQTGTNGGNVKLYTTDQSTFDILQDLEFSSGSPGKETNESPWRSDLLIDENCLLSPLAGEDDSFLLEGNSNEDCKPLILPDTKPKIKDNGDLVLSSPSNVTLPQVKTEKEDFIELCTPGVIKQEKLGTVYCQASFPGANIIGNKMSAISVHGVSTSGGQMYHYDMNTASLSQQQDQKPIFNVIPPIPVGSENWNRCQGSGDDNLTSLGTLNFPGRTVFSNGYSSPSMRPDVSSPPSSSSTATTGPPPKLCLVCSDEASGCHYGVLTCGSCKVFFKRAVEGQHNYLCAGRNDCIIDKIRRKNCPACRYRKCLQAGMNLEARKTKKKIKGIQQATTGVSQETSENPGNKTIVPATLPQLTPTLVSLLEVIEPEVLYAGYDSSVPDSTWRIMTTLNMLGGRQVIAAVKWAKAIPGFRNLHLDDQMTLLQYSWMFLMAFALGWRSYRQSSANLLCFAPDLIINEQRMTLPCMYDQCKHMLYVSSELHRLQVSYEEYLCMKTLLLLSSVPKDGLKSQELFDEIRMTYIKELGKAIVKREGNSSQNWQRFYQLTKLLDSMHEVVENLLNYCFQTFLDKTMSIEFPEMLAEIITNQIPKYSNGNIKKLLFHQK
3',5'-cyclic-AMP phosphodiesterase 4B (Homo sapiens), sequence (Q07343 whole entry, looked up): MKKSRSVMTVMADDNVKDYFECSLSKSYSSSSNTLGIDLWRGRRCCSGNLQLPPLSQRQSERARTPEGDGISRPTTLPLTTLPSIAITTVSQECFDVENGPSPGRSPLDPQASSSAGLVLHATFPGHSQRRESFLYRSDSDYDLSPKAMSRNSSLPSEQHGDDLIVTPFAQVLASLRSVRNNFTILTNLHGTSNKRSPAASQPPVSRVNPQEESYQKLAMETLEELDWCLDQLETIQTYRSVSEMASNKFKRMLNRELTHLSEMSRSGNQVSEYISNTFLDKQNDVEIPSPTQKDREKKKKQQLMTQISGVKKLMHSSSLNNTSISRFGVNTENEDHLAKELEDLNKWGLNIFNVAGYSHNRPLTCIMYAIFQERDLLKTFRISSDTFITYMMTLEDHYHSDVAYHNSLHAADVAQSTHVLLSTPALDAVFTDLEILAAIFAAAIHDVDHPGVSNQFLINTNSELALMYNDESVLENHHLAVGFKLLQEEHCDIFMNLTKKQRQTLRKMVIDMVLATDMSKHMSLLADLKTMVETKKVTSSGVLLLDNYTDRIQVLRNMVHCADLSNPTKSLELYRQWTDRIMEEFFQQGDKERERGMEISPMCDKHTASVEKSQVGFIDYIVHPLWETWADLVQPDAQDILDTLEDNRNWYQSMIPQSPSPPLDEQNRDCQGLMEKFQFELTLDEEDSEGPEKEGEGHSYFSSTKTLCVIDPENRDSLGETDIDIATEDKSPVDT
Tyrosyl-DNA phosphodiesterase 1 (Homo sapiens), sequence (Q9NUW8 whole entry, looked up): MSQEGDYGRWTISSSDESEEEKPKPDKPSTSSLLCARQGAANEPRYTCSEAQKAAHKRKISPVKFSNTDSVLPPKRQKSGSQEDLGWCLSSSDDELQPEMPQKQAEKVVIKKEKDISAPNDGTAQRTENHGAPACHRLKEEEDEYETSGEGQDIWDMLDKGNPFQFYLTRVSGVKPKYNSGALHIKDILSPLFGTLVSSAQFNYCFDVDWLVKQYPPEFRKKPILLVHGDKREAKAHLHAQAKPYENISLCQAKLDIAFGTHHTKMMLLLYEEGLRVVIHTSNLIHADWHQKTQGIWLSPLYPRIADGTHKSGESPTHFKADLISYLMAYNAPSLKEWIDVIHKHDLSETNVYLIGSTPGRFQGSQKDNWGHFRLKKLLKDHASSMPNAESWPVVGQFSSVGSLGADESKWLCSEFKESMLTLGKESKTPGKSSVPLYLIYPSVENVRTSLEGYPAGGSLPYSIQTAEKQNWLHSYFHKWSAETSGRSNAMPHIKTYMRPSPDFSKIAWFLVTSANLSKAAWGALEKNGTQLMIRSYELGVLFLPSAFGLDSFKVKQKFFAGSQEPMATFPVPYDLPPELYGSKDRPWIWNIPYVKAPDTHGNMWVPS
Cytochrome P450 3A4 (Homo sapiens), sequence (P08684 whole entry, looked up): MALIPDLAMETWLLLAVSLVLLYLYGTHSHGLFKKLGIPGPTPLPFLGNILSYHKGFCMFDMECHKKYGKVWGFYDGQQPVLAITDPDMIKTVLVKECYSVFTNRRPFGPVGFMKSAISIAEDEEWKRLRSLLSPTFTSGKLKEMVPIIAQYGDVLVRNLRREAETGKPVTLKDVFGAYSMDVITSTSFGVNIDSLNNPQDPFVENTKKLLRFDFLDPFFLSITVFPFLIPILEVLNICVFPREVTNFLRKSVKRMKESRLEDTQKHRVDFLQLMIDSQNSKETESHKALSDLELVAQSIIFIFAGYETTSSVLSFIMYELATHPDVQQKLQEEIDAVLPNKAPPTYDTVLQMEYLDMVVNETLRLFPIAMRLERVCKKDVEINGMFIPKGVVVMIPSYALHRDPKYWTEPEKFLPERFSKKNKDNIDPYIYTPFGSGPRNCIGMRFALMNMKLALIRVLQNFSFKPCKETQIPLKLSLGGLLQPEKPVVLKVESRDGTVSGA

CC(C)C[C@@H](CC(=O)N[C@@H](CCC(=O)O)CC(=O)O)NC(=O)[C@@H]1CNCC[C@H]1NC(=O)C[C@H](CCCN)NC(=O)C[C@H](Cc1ccccc1)NC(=O)[C@@H]1CNCC[C@H]1N
active: [1] 31.6 µM
inactive: [2] > 46 µM | [3] | [4] | [5] | [6]

NCCC[C@@H](CC(=O)N[C@@H]1CCNC[C@H]1C(=O)N[C@H](CC(=O)N[C@@H](CCC(=O)O)CC(=O)O)Cc1c[nH]c2ccccc12)NC(=O)C[C@H](CO)NC(=O)[C@@H]1CNCC[C@H]1N
inactive: [1] | [2] > 46 µM | [3] | [4] | [5] | [6]

CC(C)[C@@H](CC(=O)N[C@@H]1CCNC[C@H]1C(=O)N[C@H](CC(=O)N[C@@H](CCC(=O)O)CC(=O)O)Cc1ccccc1)NC(=O)C[C@H](Cc1ccccc1)NC(=O)[C@@H]1CNCC[C@H]1N
inactive: [2] > 46 µM | [3] | [4] | [7] | [5] | [6]
active: [1] 15.8 µM

CC(C)[C@@H](CC(=O)N[C@@H]1CCNC[C@H]1C(=O)N[C@H](CC(=O)N[C@@H](CCC(=O)O)CC(=O)O)Cc1ccccc1)NC(=O)C[C@H](Cc1c[nH]c2ccccc12)NC(=O)[C@@H]1CCCC[C@H]1N
active: [1] 39.8 µM
inactive: [2] > 46 µM | [3] | [4] | [7] | [5] | [6]

NCCC[C@@H](CC(=O)N[C@@H]1CCNC[C@H]1C(=O)N[C@H](CC(=O)N[C@@H](CCC(=O)O)CC(=O)O)Cc1c[nH]c2ccccc12)NC(=O)C[C@H](CO)NC(=O)[C@@H]1CCCC[C@H]1N
inactive: [1] | [2] > 46 µM | [3] | [4] | [7] | [5] | [6]

NCCC[C@@H](CC(=O)N[C@@H]1CCNC[C@H]1C(=O)N[C@H](CC(=O)N[C@@H](CCC(=O)O)CC(=O)O)Cc1c[nH]c2ccccc12)NC(=O)C[C@H](Cc1ccccc1)NC(=O)[C@@H]1CNCC[C@H]1N
active: [1] 31.6 µM
inactive: [2] > 46 µM | [4] | [7] | [5] | [6]

CC(C)C[C@@H](CC(=O)N[C@@H](CCC(=O)O)CC(=O)O)NC(=O)[C@@H]1CCCC[C@H]1NC(=O)C[C@@H](NC(=O)C[C@H](Cc1c[nH]c2ccccc12)NC(=O)[C@@H]1CCCC[C@H]1N)C(C)C
inactive: [1] | [2] > 46 µM | [4] | [7] | [5] | [6]

COc1cc(/C=C\C(=O)N2CCCCC2=O)cc(OC)c1OC
inactive: [2] > 46 µM | [7] | [5] | [6]
active: [1] 0.1 µM

CC(C)[C@@H](CC(=O)N[C@@H]1CCCC[C@H]1C(=O)N[C@H](CC(=O)N[C@@H](CCC(=O)O)CC(=O)O)Cc1c[nH]c2ccccc12)NC(=O)C[C@H](CO)NC(=O)[C@@H]1CNCC[C@H]1N
inactive: [1] | [2] > 46 µM | [4] | [5] | [6]

CCCC[C@@H]1C[C@H]1C(NC(=O)c1ccc(-c2ccccc2)cc1)c1ccc(-c2ccccc2)cc1 (some centres undefined)
inactive: [1] | [3] | [4]

COC(=O)c1ccc(C#CC(NP(=O)(c2ccccc2)c2ccccc2)c2ccccc2)cc1 (centres undefined)
inactive: [3]
active: [1] 20 µM

C[C@@H](C(=O)Nc1ccc2ccccc2c1)[C@@H]1C[C@@]1(C)[C@@H](NS(=O)(=O)c1ccc(-c2ccccc2)cc1)c1ccccc1
active: [1] 12.6 µM
inactive: [3] | [4]

CC(C)C[C@@H](CC(=O)N[C@@H](CCCN)CC(=O)N[C@@H]1CCCC[C@H]1C(=O)N[C@H](CC(=O)N[C@@H](CCC(=O)O)CC(=O)O)Cc1ccccc1)NC(=O)[C@@H]1CNCC[C@H]1N
inactive: [2] > 46 µM | [4] | [7] | [5] | [6]
active: [1] 25.1 µM

NCCC[C@@H](CC(=O)N[C@@H]1CCNC[C@H]1C(=O)N[C@H](CC(=O)N[C@@H](CCC(=O)O)CC(=O)O)Cc1c[nH]c2ccccc12)NC(=O)C[C@H](Cc1c[nH]c2ccccc12)NC(=O)[C@@H]1CNCC[C@H]1N
inactive: [1] | [2] > 46 µM | [4] | [6]

CCc1c2c(nc3cccc(SC)c13)COC2
active: [1] 2.51 µM
inactive: [3]

CC(C)[C@@H](CC(=O)N[C@@H]1CCCC[C@H]1C(=O)N[C@H](CC(=O)N[C@@H](CCC(=O)O)CC(=O)O)Cc1ccccc1)NC(=O)C[C@H](CO)NC(=O)[C@@H]1CNCC[C@H]1N
inactive: [1] | [2] > 46 µM | [5] | [6]

CC(C)C[C@@H](CC(=O)N[C@@H](CCC(=O)O)CC(=O)O)NC(=O)[C@@H]1CCCC[C@H]1NC(=O)C[C@H](CCCN)NC(=O)C[C@H](CO)NC(=O)[C@@H]1CCCC[C@H]1N
inactive: [1] | [2] > 46 µM | [4] | [5] | [6]

CC(C)C[C@@H](CC(=O)N[C@@H](CCCN)CC(=O)N[C@@H]1CCCC[C@H]1C(=O)N[C@H](CC(=O)N[C@@H](CCC(=O)O)CC(=O)O)Cc1c[nH]c2ccccc12)NC(=O)[C@@H]1CCCC[C@H]1N
inactive: [1] | [2] > 46 µM | [4] | [5] | [6]

CCCCC#Cc1ccccc1CC(=O)Nc1ccccc1
active: [1] 2.51 µM | [7] 2.51 µM | [6] 0.794 µM | [9] 31.6 µM
inactive: [3] | [8]

CC(C)C[C@@H](CC(=O)N[C@@H](CCC(=O)O)CC(=O)O)NC(=O)[C@@H]1CNCC[C@H]1NC(=O)C[C@@H](NC(=O)C[C@H](Cc1ccccc1)NC(=O)[C@@H]1CCCC[C@H]1N)C(C)C
inactive: [2] > 46 µM | [4] | [7] | [5] | [6]
active: [1] 31.6 µM

COC(=O)[C@@]1(Cc2ccc(OC)cc2)[C@H]2c3cc(C(=O)N(C)C)n(CCN4CNCC4=O)c3C[C@H]2CN1C(=O)c1ccccc1
inactive: [3] | [4]
active: [1] 20 µM
